Assay results taken from the supplement of paper PMC6089552.
Hit rate of the full screen: of about 3,200 compounds, about 300 (9.4%) showed activity. The entries come from a sample that favours actives as a whole.

Test system: A673/TR/shEF
Test: cell viability (LOESS-normalised, relative to median of negative controls) (log2 ratio); higher = more viable cells (less compound effect), active = hit call of the paper (over 3 MAD below the median)
Conditions: treatment time: 72 h
In short: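 A673/TR/shEF Ewing sarcoma cells were plated at 1,500 per well in 384-well plates and cultured with or without doxycycline, added 24 h before compounds, to induce EWS-FLI1 shRNA knockdown. Library compounds at two or more concentrations, alongside DMSO controls, were applied for three days. Cell viability was measured by CellTiter-Glo luminescence on an Envision reader. Readings were LOESS-corrected per plate, divided by the median of negative controls and log2-transformed, and hits were wells lying at least three median absolute deviations from the median of all screened wells.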

[1] = 0.25 µM, library screen: screen1, EWS-FLI1 expression: high (no doxycycline)
[2] = 0.25 µM, library screen: screen1, EWS-FLI1 expression: low (doxycycline-induced shRNA knockdown)
[3] = 2.5 µM, library screen: screen1, EWS-FLI1 expression: high (no doxycycline)
[4] = 2.5 µM, library screen: screen1, EWS-FLI1 expression: low (doxycycline-induced shRNA knockdown)
[5] = 0.25 µM, library screen: screen2, EWS-FLI1 expression: high (no doxycycline)
[6] = 0.25 µM, library screen: screen2, EWS-FLI1 expression: low (doxycycline-induced shRNA knockdown)
[7] = 2.5 µM, library screen: screen2, EWS-FLI1 expression: high (no doxycycline)
[8] = 2.5 µM, library screen: screen2, EWS-FLI1 expression: low (doxycycline-induced shRNA knockdown)
[9] = 0.025 µM, library screen: screen2, EWS-FLI1 expression: high (no doxycycline)
[10] = 0.025 µM, library screen: screen2, EWS-FLI1 expression: low (doxycycline-induced shRNA knockdown)
[11] = 25 µM, library screen: screen2, EWS-FLI1 expression: high (no doxycycline)
[12] = 25 µM, library screen: screen2, EWS-FLI1 expression: low (doxycycline-induced shRNA knockdown)

Measured: cell viability (log2)

c1ccc(N=Nc2ccccc2)cc1
inactive: [1] 0.0795 | [2] 0.0179 | [3] 0.0868 | [4] 0.083

NC(=NCCCC(N)C(=O)O)N[N+](=O)[O-] (centres undefined)
inactive: [1] 0.0461 | [2] 0.0355 | [5] 0.174 | [6] -0.00505 | [3] 0.0987 | [4] 0.0962 | [7] 0.128 | [8] 0.0828

CN1C[C@@H](CO)C=C2c3cccc4[nH]cc(c34)C[C@@H]21
inactive: [1] 0.0549 | [2] 0.11 | [3] 0.076 | [4] 0.0565

NC(=O)CN1CC(O)CC1=O (centres undefined)
inactive: [5] 0.159 | [6] 0.0927 | [7] 0.0479 | [8] 0.0838

CC[C@@H]1/C=C/C=C/C[C@H](C)[C@@H](O)[C@](C)(O)C(=O)[C@H](C)[C@@H](O)[C@H](C)C(=O)[C@H](C)[C@@H](O)[C@H](C)/C=C/C(=O)O[C@H]2[C@@H](C)[C@@H](CC1)O[C@@]1(CC[C@@H](C)[C@@H](C[C@H](C)O)O1)[C@@H]2C
active: [5] -0.731 | [6] -0.205 | [7] -0.713 | [8] -0.154

NC(CCP(=O)(O)O)C(=O)O (centres undefined)
inactive: [5] 0.115 | [6] 0.0812 | [7] 0.106 | [8] 0.13

CC(C)(C#N)O[C@@H]1O[C@H](CO)[C@@H](O)[C@H](O)[C@H]1O
inactive: [1] 0.0597 | [2] 0.0616 | [3] 0.164 | [4] -0.0392

CC(C)NC(C)Cc1ccc(I)cc1 (centres undefined)
inactive: [5] 0.0787 | [6] 0.0338 | [7] 0.129 | [8] 0.0526

CCN1C[C@]2(COC)[C@H](O)C[C@H](OC)[C@]34C1[C@H]([C@H](OC)[C@H]23)[C@]1(OC(C)=O)[C@H]2[C@@H](OC(=O)c3ccccc3)[C@](O)(C[C@H]24)[C@@H](OC)[C@@H]1O
inactive: [1] 0.162 | [2] 0.0997 | [3] 0.181 | [4] 0.202

CCC(=O)C(CC(C)N1CCOCC1)(c1ccccc1)c1ccccc1 (centres undefined)
inactive: [1] 0.0298 | [2] 0.011 | [3] 0.0537 | [4] -0.074

CC[C@@H](C(=O)[C@@H](C)[C@@H](O)[C@H](C)[C@@H]1O[C@@H]([C@@H](CC)C(=O)O)CC[C@@H]1C)[C@H]1OC2(C=C[C@@H](O)[C@]3(CC[C@@](C)([C@H]4CC[C@](O)(CC)[C@H](C)O4)O3)O2)[C@H](C)C[C@@H]1C (some centres undefined)
active: [1] -0.101 | [3] -0.582
inactive: [2] 0.0935 | [4] -0.123

O=C(O)CF
inactive: [1] -0.0204 | [2] -0.0324 | [3] 0.103 | [4] 0.0882

COc1cc(CC(C)N)c(OC)cc1I (centres undefined)
inactive: [5] 0.14 | [6] 0.0726 | [7] 0.151 | [8] 0.083

O=C[C@H](Cl)[C@@H](O)[C@H](O)[C@H](O)CO
inactive: [5] 0.14 | [6] 0.0253 | [7] 0.0931 | [8] 0.107

NCC#Cc1ccccc1
inactive: [5] 0.139 | [6] -0.0046 | [7] 0.0226 | [8] 0.0206

O=C1c2ccccc2C(=O)c2ccccc21
inactive: [1] 0.0481 | [2] 0.0868 | [3] 0.203 | [4] 0.0785

c1ccc2c(c1)[I+]c1ccccc1-2
active: [5] -1.37 | [6] -0.118 | [7] -1.4 | [8] -0.388

COc1cc2c3cc1Oc1cc(ccc1O)C[C@H]1c4c(cc(OC)c(O)c4Oc4ccc(cc4)C[C@@H]3N(C)CC2)CCN1C
inactive: [1] 0.0853 | [2] 0.0939 | [3] 0.083 | [4] 0.276

CC1=C2[C@H]3OC(=O)[C@@H](C)[C@@H]3CC[C@@]2(C)C=CC1=O
inactive: [1] 0.0669 | [2] -0.0349 | [3] 0.0906 | [4] 0.0161

CCN(CC)C(=O)N[C@H]1C=C2c3cccc4[nH]cc(c34)C[C@H]2N(C)C1
inactive: [5] 0.144 | [6] 0.146 | [7] 0.172 | [8] 0.138

C=C(C)[C@@H]1C2OC(=O)C1[C@]1(O)CC3O[C@]34C(=O)O[C@H]2[C@]14C.CC(C)(O)[C@@H]1C2OC(=O)C1[C@]1(O)C[C@H]3O[C@]34C(=O)O[C@H]2[C@]14C (some centres undefined)
inactive: [5] 0.0987 | [6] 0.0228 | [7] 0.079 | [8] 0.0567

O=C(O)C1C2CCC(O2)C1C(=O)O (centres undefined)
inactive: 0.025 µM, library screen: screen1, EWS-FLI1 expression: high (no doxycycline) 0.136 | 0.025 µM, library screen: screen1, EWS-FLI1 expression: low (doxycycline-induced shRNA knockdown) 0.0328 | [1] 0.0769 | [2] 0.0235 | [5] 0.267 | [6] 0.0812 | [7] 0.105 | [8] -0.0306
active: [3] -0.431 | [4] -2.19 | 25 µM, library screen: screen1, EWS-FLI1 expression: high (no doxycycline) -0.369 | 25 µM, library screen: screen1, EWS-FLI1 expression: low (doxycycline-induced shRNA knockdown) -2.13

O=C(O)[C@@H]1CCN1
inactive: [5] 0.101 | [6] 0.092 | [7] 0.0671 | [8] 0.0609

COc1ccc(CN2CCN(Cc3cccc(F)c3)CC2)cc1
inactive: [1] 0.0679 | [2] 0.104 | [3] 0.124 | [4] 0.0696

Nc1ncnc2c1ncn2[C@@H]1O[C@@H]2COP(O)(=S)O[C@H]2[C@H]1O (some centres undefined)
inactive: [5] 0.205 | [6] 0.149 | [7] 0.079 | [8] 0.148

CSc1nc(NC(C)C)nc(NC(C)C)n1
inactive: [1] 0.0904 | [2] -0.0688 | [3] 0.0234 | [4] 0.0938

CNC(=O)O/N=C(\C)SC
inactive: [1] 0.0466 | [2] 0.0661 | [3] 0.0904 | [4] 0.143

O=C1C=C2C(=CCOC2O)O1 (centres undefined)
active: [1] -0.259 | [3] -2.95 | [4] -0.992
inactive: [2] 0.05

C=CCN1CC[C@@]2(C)c3cc(O)ccc3CC1[C@@H]2C
inactive: [5] 0.194 | [6] 0.135 | [7] 0.028 | [8] 0.047

N#C[C@H](O[C@@H]1O[C@H](CO[C@@H]2O[C@H](CO)[C@@H](O)[C@H](O)[C@H]2O)[C@@H](O)[C@H](O)[C@H]1O)c1ccccc1
inactive: [9] 0.166 | [10] 0.0523 | [1] 0.122 | [2] -0.00438 | [5] 0.174 | [6] 0.00657 | [3] 0.113 | [4] 0.0319 | [7] 0.1 | [8] 0.0264 | [11] 0.202 | [12] 0.0554

CC(=O)[C@H]1CC[C@H]2[C@@H]3CC[C@H]4C[C@H](O)CC[C@]4(C)[C@H]3CC[C@]12C
inactive: [5] 0.267 | [6] 0.093 | [7] 0.266 | [8] 0.165

CC(=O)[C@H]1CC[C@H]2[C@@H]3CC[C@H]4C[C@@H](O)CC[C@]4(C)[C@H]3CC[C@]12C
inactive: [1] 0.0984 | [2] 0.068 | [3] 0.0674 | [4] 0.135

CC(=O)[C@H]1CC[C@H]2[C@@H]3CC[C@H]4C[C@H](O)CC[C@]4(C)[C@H]3C(=O)C[C@]12C
active: [7] -2.77 | [8] -0.524
inactive: [5] 0.0616 | [6] 0.101

CNC(=O)Oc1cccc2c1OC(C)(C)C2
inactive: [1] 0.0513 | [2] 0.0685 | [3] 0.07 | [4] 0.106

ClC1=C(Cl)[C@]2(Cl)[C@@H]3[C@@H]4C[C@@H]([C@H]5O[C@@H]45)[C@@H]3[C@@]1(Cl)C2(Cl)Cl
inactive: [1] 0.163 | [2] 0.0877 | [3] 0.115 | [4] 0.192

CC(=O)O[C@H]1CC[C@]2(C=O)C3CC[C@]4(C)[C@@H](C5=CC(=O)OC5)CC[C@]4(O)C3CC[C@]2(O)C1 (some centres undefined)
active: [3] -1.12 | [4] -1.15
inactive: [1] 0.0163 | [2] -0.145

CC(=O)OC1CCC23C(=O)OC45CCC(C6=CC(=O)OC6)C4(C)CCC2C5CCC3(O)C1 (centres undefined)
active: [3] -1.11 | [4] -1.12
inactive: [1] -0.0349 | [2] -0.171

CC(=O)O[C@H]1CC[C@@]2(C)C(=CCC3C2CC[C@]2(C)C(=O)CCC32)C1 (some centres undefined)
inactive: [1] 0.0955 | [2] 0.0874 | [3] 0.042 | [4] 0.106

C[C@]12CC[C@H]3[C@@H](CC[C@]4(O)C[C@@H](O)CC[C@]34C=O)[C@@]1(O)CC[C@@H]2C1=CC(=O)OC1
inactive: [1] 0.0251 | [2] -0.17
active: [3] -1.21 | [4] -1.3

NCCC(O)C(=O)NC1CC(N)C(OC2OC(CN)C(O)C(O)C2N)C(OC2OC(CO)C(O)C2O)C1O (centres undefined)
inactive: [1] 0.0254 | [2] -0.0377 | [3] 0.12 | [4] -0.0236

CCN1C[C@]2(C)CC[C@H](O)[C@]34C1[C@H](C[C@H]23)[C@@]1(O)C[C@H](OC)[C@H]2C[C@@H]4[C@@H]1[C@H]2O
inactive: [5] 0.0509 | [6] 0.0197 | [7] 0.0295 | [8] 0.0503

COC(=O)COc1ccc(Cl)cc1Cl
inactive: [1] 0.022 | [2] -0.0423 | [3] 0.11 | [4] 0.0409

COc1cccc(CN2CCN(Cc3cccc(F)c3)CC2)c1
inactive: [1] 0.0335 | [2] 0.131 | [3] 0.0329 | [4] 0.0279

C[C@@H]1CC[C@@]2(NC1)O[C@H]1C[C@H]3[C@@H]4CC=C5C[C@@H](O)CC[C@]5(C)[C@H]4CC[C@]3(C)[C@H]1[C@@H]2C
inactive: [9] 0.0804 | [10] 0.071 | [1] 0.101 | [2] 0.14 | [5] 0.194 | [6] 0.0802 | [3] 0.13 | [4] 0.0856 | [7] 0.106 | [8] 0.133 | [11] 0.0875 | [12] 0.0211
